In the library only some 1.3% were active in any assay of this set; here they are far more common.
LANA DNA inh: inhibitors of KSHV LANA C-terminal domain DNA binding; MBP-C-LANA/FAM-LBS DNA binding, fluorescence polarization; inhibition, % at 9 µM; AID 504423; 0.078% of 340,000 active;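 active = highest replicate inhibition at or above 60% at 9 µM, even if other replicates fall short; inactive = all replicates below 60% inhibition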;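 also: 0% = neutral control wells and 100% = 4 µM acridine orange control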
CRFBP-R2 agonist: agonists of human CRF-binding protein/CRF-R2 receptor complex. HEK293 CRF-R2/CRF-BP, calcium dye fluorescence (FLIPR); percent of saturating CRF peptide response. activation, % at 13.2 µM. 0.46% of 350,000 active;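 active = activation of at least 50%, plus an integration ratio under a set limit after plate pattern correction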;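 also: plate controls were neutral control wells without compound for no effect and CRF at EC100 for full effect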
RTF Ca sens act: cardiac RTF calcium sensitization | P19429+P45379 | IANBD-labeled TnC RTF fluorescence at EC20 calcium; 0% EC20 calcium, 100% full calcium | activation, % at 7.2 µM | 0.24% of 340,000 active | AID 493008;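 active = activation above the mean over all tested compounds plus 3 SD, cut at about 30% in these data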;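 also: rise in fluorescence read as greater calcium sensitivity of cardiac thin filaments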
RTF Ca sens inh: cardiac RTF calcium desensitization; inhibition, % at 7.15 µM; IANBD-labeled cardiac RTF, Ca2+ fluorescence; 0.12% of 340,000 active; AID 493244; P19429+P45379;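 active = inhibition above the mean inhibition of all tested compounds plus 3 SD, cut at about 17% in these data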;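 also: assay run at fixed EC70 calcium of 1.6 mM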
CRFR2-BP antag: blocks CRF-induced signaling of the CRF-BP/CRF-R2 complex; HEK293 CRF-R2/CRF-BP, CRF-induced calcium fluorescence; inhibition, % at 11.8 µM; 0.59% of 350,000 active;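 active = inhibition of the ligand-induced calcium signal above about 50% at the single tested concentration, limit read from the data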
Keap1 Nrf2 FP: inhibitors of human Keap1-Nrf2 protein-protein interaction | inhibition, % at 9.4 µM | 0.15% of 340,000 active | Keap1 Kelch-Nrf2 peptide fluorescence polarization, 1536-well | Q14145 | AID 504523; in the data active = inhibition above about 12%;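 also: human Keap1 Kelch domain with fluorescein labeled Nrf2 9mer peptide probe; 0% = neutral control wells and 100% = peptide positive control; higher means more block of Keap1 binding to Nrf2 peptide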
Target sequence (Q14145 whole entry, looked up, the tested form may be a part): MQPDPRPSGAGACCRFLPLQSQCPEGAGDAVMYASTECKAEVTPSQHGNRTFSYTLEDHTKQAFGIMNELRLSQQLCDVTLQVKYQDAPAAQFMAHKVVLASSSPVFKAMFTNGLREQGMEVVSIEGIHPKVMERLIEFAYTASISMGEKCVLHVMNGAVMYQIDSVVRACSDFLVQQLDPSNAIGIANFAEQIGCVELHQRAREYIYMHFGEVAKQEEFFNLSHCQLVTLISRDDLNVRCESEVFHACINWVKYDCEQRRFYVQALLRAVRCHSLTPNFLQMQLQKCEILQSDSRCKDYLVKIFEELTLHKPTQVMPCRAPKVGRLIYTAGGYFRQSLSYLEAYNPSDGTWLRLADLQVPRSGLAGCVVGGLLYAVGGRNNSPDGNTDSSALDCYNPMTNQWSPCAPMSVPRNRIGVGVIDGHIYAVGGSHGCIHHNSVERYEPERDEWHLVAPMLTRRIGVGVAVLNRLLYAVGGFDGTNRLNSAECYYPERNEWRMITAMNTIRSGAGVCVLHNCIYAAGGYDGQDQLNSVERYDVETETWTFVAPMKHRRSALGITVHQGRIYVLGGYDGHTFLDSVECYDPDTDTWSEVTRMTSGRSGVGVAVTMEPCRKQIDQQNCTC
Numbers without * were called inactive; i = inactive; nt = no result given.

SMILES	LANA DNA inh	CRFBP-R2 agonist	RTF Ca sens act	RTF Ca sens inh	CRFR2-BP antag	Keap1 Nrf2 FP
COc1ccccc1N1C(=O)C2C(C(=O)c3ccccc3)=NN(c3ccc(Br)cc3)C2C1=O (centres undefined)	nt	40	nt	nt	-17	nt
CCCCCCc1cc2cc(-c3nnc(-c4ccccc4O)o3)c(=O)oc2cc1O	-1	232*	58*	-140	-234	-1
O=C(O)c1ccc(COc2ccc3c(c2)CCC3)cc1	-2	0	1	10	0	5
Cc1ncc([N+](=O)[O-])n1Cc1ccc(F)cc1	-3	1	14	-8	9	-5
O=C(N/N=C/c1cc(Cl)cc([N+](=O)[O-])c1O)NC12CC3CC(CC(C3)C1)C2	-1	-3	-6	-16	53*	0
CC(=O)Oc1ccc(N2C(=O)c3cccc4c([N+](=O)[O-])ccc(c34)C2=O)cc1	0	4	4	3	75*	0
CCC(=O)c1ccc(OCC(=O)Nc2cccc(S(=O)(=O)N(C)c3ccccc3)c2)cc1	2	1	2	0	2	-9
COc1cc(C2C(C#N)=C(N)Oc3cc(N(C)C)ccc32)cc2c1OCO2 (centres undefined)	1	158*	13	-27	-193	-2
CN(C(=O)NC1CCCCC1)[C@H]1C[C@H]2c3[nH]c4ccccc4c3CCN2C(=O)[C@H]1CO	nt	19	nt	nt	-2	nt
CCCN1C=CC(=CC=C(C#N)C#N)C=C1	-28	94*	42*	-48	-61	-102
O=C(CN1CCN(c2ccccc2F)CC1)Nc1ccc2c(c1)CCC2	0	1	-6	-4	1	1
COc1ccccc1NC(=S)NC(=O)c1c(-c2ccccc2Cl)noc1C	-1	4	7	-1	-15	4
Cc1ccc(C(c2c(C)n(C)n(-c3ccccc3)c2=O)c2c(C)n(C)n(-c3ccccc3)c2=O)s1	-1	0	0	-13	-4	-6
Cc1cc(C)c(S(C)(=O)=O)c(=O)[nH]1	0	0	14	-14	8	-4
CC(=O)Nc1ccc(OCC(O)CN2C(C)(C)CC(O)CC2(C)C)cc1 (centres undefined)	-2	-2	5	-4	53*	-3
O=C1OCc2ccc(NC(=O)C3CC3)cc21	84*	-2	3	-1	0	2
CCN1/C(=C/c2ccc3cccc(C)c3[n+]2CC)Sc2ccccc21	-52	205*	14	-68	-297	-23
O=C(Cc1cccs1)N1CCN(S(=O)(=O)c2ccc(F)c(F)c2)CC1	-1	0	-4	-6	-4	-1
Cc1ccc(CSC(Nc2ccc(F)cc2)=C(C#N)C#N)cc1	-3	51*	0	-6	72*	-1
CCC(=O)c1cn(CC(=O)Nc2cc(C)ccc2C)c2ccccc12	-1	5	0	-3	8	-1
CC(C)(C)CC(=O)NC(=S)NCc1ccco1	0	0	1	-13	0	-3
O=C(Nc1cccnc1)c1ccc(-c2cc(Cl)ccc2Cl)o1	2	-2	3	2	-30	7
N#Cc1c(N)nc(SC2CCCCC2=O)c(C#N)c1-c1ccco1 (centres undefined)	0	1	-5	-5	106*	-3
COc1cc2c3nnc(-c4ccc(F)cc4)c-3cn(Cc3cccc(F)c3)c2cc1OC	17	14	49*	-63	2	1
Clc1nssc1=Nc1ccc(Br)cc1	1	107*	-1	8	29	3
SMILES	LANA DNA inh	CRFBP-R2 agonist	RTF Ca sens act	RTF Ca sens inh	CRFR2-BP antag	Keap1 Nrf2 FP
CCC(C)[C@H](NC(=O)Nc1ccccc1F)C(=O)OC (some centres undefined)	1	-1	-1	10	-9	-3
CC(=O)C1=CN(CC2CCCCC2)CCC1=O	0	4	0	-4	-5	-4
Cc1cc(C)cc(NC(=S)N2CCN(c3ncccn3)CC2)c1	-1	1	-4	6	-8	-2
CC(C)OCCCNC(=O)CN1C(=O)CSc2ccc(S(=O)(=O)N3CCOCC3)cc21	nt	-1	nt	nt	4	nt
COc1cc(NC(=S)NCCC(c2ccccc2)c2ccccc2)c(OC)cc1Cl	0	2	9	-13	65*	1
CCN(CC)c1ccc(/C=c2\sc3nnc(-c4ccccc4Cl)n3c2=O)cc1	7	112*	47*	-62	-99	-4
COc1ccc(C(=O)NCC(=O)OC2CCCCC2=O)cc1 (centres undefined)	1	-1	-5	5	-2	0
COc1ccc(CNC(=O)CN2CCN(c3ccc(F)cc3)CC2)cc1	-1	-2	-2	-5	58*	1
O=C(CCc1ccccc1)NNC(=O)c1ccccc1C(=O)O	-2	-2	1	-4	7	1
Cc1cc(C)nc(NC(=NCCc2c[nH]c3ccccc23)NC(=O)Nc2ccc(Cl)cc2)n1	2	-1	6	-1	13	5
COc1ccc(C(C(=O)NC2CCCC2)N(C(=O)c2ccoc2C)c2cc(C)cc(C)c2)cc1 (centres undefined)	0	0	0	5	83*	-1
CCOC(=O)C1=CCC2c3c(c4ccccc4n3C)C(=O)C1N2C(=O)OC(C)(C)C (centres undefined)	0	4	-2	2	2	-8
COc1cccc(C2CCCN2Cc2nc(-c3cnccn3)no2)c1 (centres undefined)	-1	1	1	-16	116*	0
Cc1ccc(-c2nc3ccccc3nc2-c2ccccc2)cc1	-3	3	-2	-6	-7	-4
O=C(c1ccccc1)N1CCCc2ccccc21	1	-1	0	-1	-3	0
O=C(CSc1nc2ccccc2c(=O)n1-c1ccccc1F)NC1CC1	0	3	-1	-9	26	-6
N#C/C(=C\c1ccc(-c2ccccc2C(=O)O)o1)c1nc2ccccc2[nH]1	-3	32	17	-21	-16	-19
Cc1ccc(C(=O)NN2C(=O)/C(=C/c3cn(C)c4ccccc34)SC2=S)cc1	3	43	77*	-55	-91	-2
COc1ccc(C2c3ccc(O)cc3Oc3ncn(Cc4ccccc4)c(=N)c32)cc1OC (centres undefined)	9	0	44*	-60	1	-2
COc1ccc(F)cc1C(=O)C1CCCN(Cc2c[nH]c3ccccc23)C1 (centres undefined)	0	-1	0	-3	-5	-4
